The full data set covers some 7,900 targets. This sample favours those with a hit. About 0.6% of all pairs of compound and target were hits. Values without a mark were called inactive.
How the values were obtained:
Assay in all cases: log2 fold change, soluble protein after heating vs DMSO (PISA); higher = thermal stabilisation; K562 cells, 10 uM, 30 min; active = over 0.2 and 3.5 SD of the protein, either way, in both replicates (recomputed)
[1] = compound: CS(=O)(=O)c1ccc(-c2cnc(N)c(C(=O)Nc3ccccc3)n2)cc1
In short: (§1)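 Values are thermal stability changes relative to control samples and are taken from duplicates. They are stated as log2 fold changes. Before quantification by TMTpro 16plex LC-MS/MS with equalised channel sums, K562 cells at 2×10^6 cells/mL were treated with 10 μM compound for 30 min, heated in aliquots for 3 min across 48°C-58°C, pooled, extracted in PBS with 0.5% NP-40 at 4°C, and centrifuged at 21,000xg for 90 min to give the soluble supernatant.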

crizotinib = compound: C[C@@H](Oc1cc(-c2cnn(C3CCNCC3)c2)cnc1N)c1c(Cl)ccc(F)c1Cl [crizotinib]
In short: as §1

[2] = compound: C[C@@H]1COCCN1C2=NC(=NC(=C2)C3(CC3)S(=O)(=O)C)C4=C5C=CNC5=CC=C4
In short: as §1

[3] = compound: C[C@H](C1=CC=C(C=C1)C(=O)NC2=C3C=CNC3=NC=C2)N
In short: as §1

duvelisib = compound: C[C@H](Nc1ncnc2nc[nH]c12)c1cc2cccc(Cl)c2c(=O)n1-c1ccccc1 [duvelisib]
In short: as §1

gandotinib = compound: Cc1cc(Nc2cc(CN3CCOCC3)c3nc(C)c(Cc4ccc(Cl)cc4F)n3n2)n[nH]1 [gandotinib]
In short: as §1

tozasertib = compound: Cc1cc(Nc2cc(N3CCN(C)CC3)nc(Sc3ccc(NC(=O)C4CC4)cc3)n2)n[nH]1 [tozasertib]
In short: as §1

[4] = compound: Cc1cc(SCc2sc(-c3ccc(C(F)(F)F)cc3)nc2C)ccc1OCC(=O)O
In short: as §1

doramapimod = compound: Cc1ccc(-n2nc(C(C)(C)C)cc2NC(=O)Nc2ccc(OCCN3CCOCC3)c3ccccc23)cc1 [doramapimod]
In short: as §1

ispinesib = compound: Cc1ccc(C(=O)N(CCCN)[C@@H](c2nc3cc(Cl)ccc3c(=O)n2Cc2ccccc2)C(C)C)cc1 [ispinesib]
In short: as §1

UniProt Q96KC8, sequence (Q96KC8 whole entry, looked up): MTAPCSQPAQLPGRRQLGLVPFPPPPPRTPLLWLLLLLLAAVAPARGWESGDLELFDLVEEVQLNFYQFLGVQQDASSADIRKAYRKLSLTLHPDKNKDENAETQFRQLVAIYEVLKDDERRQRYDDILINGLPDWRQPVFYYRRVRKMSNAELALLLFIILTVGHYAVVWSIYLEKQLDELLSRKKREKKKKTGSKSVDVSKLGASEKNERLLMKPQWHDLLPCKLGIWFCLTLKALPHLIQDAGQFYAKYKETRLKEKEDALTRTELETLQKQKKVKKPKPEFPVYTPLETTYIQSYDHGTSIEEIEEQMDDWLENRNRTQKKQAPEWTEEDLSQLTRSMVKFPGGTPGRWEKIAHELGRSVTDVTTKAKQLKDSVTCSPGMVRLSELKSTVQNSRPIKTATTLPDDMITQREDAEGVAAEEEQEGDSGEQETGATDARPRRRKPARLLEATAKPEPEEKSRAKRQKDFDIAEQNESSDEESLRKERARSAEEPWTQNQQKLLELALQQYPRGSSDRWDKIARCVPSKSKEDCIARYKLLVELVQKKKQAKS
UniProt Q6V1X1, sequence (Q6V1X1 whole entry, looked up): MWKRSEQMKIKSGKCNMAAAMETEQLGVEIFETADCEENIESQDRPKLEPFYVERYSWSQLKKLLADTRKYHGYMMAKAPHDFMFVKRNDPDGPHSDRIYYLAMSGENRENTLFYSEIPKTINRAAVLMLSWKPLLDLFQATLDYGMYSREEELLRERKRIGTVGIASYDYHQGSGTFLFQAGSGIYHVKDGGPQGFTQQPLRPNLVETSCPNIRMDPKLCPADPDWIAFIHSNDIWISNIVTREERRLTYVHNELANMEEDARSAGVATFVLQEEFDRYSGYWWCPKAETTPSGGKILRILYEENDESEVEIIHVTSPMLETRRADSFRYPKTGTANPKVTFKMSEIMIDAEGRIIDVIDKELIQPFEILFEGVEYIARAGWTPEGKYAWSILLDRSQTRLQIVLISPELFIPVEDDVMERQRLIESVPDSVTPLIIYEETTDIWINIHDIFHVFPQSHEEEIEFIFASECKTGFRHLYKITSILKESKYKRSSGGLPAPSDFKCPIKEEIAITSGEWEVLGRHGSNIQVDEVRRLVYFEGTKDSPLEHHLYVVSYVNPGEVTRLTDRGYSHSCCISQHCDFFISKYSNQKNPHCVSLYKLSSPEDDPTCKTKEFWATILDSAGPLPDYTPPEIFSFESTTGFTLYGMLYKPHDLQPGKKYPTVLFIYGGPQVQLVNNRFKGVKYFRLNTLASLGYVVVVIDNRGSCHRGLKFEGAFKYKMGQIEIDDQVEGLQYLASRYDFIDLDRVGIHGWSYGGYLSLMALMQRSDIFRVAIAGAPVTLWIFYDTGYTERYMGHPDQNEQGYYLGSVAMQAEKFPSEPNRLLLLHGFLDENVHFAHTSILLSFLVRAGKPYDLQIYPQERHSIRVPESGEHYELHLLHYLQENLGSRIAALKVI
UniProt Q16643, sequence (Q16643 whole entry, looked up): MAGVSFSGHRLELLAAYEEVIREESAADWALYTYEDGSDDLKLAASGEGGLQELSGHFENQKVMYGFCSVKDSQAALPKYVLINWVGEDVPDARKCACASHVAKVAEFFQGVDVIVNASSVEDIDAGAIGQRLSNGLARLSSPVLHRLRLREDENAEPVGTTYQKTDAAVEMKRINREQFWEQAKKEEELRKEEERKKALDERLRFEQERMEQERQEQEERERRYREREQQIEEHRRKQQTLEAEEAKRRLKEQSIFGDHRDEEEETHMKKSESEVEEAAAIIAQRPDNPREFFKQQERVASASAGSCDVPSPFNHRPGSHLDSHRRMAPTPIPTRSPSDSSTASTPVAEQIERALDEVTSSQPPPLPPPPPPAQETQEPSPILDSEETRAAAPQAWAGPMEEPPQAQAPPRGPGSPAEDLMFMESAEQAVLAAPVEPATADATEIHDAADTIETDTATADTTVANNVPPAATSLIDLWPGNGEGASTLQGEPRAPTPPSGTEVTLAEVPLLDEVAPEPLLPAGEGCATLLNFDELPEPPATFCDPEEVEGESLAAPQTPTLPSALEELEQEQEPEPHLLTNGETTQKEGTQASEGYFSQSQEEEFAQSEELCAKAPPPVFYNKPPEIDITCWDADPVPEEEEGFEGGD
UniProt Q04637, sequence (Q04637 whole entry, looked up): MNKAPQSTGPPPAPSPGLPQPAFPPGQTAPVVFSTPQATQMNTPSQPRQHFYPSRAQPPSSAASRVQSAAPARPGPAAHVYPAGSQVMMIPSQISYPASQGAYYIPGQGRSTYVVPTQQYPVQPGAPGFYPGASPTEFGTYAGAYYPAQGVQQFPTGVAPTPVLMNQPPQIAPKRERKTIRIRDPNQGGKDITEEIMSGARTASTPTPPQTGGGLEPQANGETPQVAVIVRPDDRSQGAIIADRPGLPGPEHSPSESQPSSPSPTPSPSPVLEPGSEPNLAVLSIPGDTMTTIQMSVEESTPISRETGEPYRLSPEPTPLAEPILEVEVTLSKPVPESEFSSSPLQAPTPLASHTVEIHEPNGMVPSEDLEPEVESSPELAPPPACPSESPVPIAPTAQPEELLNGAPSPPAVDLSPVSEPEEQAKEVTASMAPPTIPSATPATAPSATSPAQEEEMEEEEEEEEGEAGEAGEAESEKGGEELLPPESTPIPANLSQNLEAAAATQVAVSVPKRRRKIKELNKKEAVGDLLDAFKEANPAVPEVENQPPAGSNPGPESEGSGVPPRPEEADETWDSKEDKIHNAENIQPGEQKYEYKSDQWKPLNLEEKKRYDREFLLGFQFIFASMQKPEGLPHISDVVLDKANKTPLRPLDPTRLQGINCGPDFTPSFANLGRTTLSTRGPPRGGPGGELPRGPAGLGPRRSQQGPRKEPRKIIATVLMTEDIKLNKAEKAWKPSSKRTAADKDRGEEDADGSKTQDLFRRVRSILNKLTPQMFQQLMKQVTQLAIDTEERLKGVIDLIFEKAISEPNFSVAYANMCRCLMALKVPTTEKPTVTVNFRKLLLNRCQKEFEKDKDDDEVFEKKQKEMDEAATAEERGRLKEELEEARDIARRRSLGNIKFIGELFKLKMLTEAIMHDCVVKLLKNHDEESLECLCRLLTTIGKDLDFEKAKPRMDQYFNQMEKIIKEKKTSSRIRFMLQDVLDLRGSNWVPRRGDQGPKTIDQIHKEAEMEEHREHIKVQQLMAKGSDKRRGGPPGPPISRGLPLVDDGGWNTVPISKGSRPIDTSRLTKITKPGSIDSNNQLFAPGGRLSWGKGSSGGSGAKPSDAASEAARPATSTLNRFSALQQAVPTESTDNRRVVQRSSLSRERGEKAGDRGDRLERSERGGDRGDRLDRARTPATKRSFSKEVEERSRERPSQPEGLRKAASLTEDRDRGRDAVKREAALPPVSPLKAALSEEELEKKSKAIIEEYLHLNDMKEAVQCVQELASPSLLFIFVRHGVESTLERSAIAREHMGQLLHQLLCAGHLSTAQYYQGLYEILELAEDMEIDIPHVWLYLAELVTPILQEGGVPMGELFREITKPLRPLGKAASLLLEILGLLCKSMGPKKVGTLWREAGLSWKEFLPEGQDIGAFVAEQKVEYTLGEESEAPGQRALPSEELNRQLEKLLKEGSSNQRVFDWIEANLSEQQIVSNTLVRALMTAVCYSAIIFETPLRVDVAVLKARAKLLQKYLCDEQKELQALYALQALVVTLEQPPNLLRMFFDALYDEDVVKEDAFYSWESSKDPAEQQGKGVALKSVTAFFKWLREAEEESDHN
UniProt P53634, sequence (P53634 whole entry, looked up): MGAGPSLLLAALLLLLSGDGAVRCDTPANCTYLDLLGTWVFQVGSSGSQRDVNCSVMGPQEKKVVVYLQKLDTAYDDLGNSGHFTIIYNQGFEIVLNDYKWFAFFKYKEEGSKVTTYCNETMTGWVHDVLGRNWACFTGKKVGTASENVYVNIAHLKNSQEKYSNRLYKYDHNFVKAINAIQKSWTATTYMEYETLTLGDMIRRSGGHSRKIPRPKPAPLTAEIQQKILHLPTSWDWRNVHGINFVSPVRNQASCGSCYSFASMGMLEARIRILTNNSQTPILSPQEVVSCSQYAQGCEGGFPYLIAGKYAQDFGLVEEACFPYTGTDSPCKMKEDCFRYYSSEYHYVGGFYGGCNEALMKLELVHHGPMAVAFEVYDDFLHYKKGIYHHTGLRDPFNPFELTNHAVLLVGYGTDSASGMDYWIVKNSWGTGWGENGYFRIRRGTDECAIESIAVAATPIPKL
UniProt Q8N5C7, sequence (Q8N5C7 whole entry, looked up): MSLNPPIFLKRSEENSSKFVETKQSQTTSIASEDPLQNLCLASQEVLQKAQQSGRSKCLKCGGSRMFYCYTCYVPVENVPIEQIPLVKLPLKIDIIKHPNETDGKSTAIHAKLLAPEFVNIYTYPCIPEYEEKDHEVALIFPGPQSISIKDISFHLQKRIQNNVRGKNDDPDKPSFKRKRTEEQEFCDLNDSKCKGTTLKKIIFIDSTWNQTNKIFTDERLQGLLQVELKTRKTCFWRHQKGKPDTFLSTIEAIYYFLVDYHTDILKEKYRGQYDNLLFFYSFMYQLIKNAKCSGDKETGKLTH
UniProt Q16254, sequence (Q16254 whole entry, looked up): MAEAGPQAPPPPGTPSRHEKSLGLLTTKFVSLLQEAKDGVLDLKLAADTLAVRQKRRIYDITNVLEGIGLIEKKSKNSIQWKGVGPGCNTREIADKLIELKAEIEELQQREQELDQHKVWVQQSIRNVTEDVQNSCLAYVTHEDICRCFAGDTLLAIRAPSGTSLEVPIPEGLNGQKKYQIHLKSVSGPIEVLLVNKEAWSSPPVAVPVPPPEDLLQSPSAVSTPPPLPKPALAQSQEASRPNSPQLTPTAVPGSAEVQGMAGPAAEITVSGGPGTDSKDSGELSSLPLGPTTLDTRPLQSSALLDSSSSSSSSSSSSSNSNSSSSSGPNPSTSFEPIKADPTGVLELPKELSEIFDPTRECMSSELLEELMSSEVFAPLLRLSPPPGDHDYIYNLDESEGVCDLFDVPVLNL

Target | log2 fold change [1] | log2 fold change (crizotinib) | log2 fold change [2] | log2 fold change [3] | log2 fold change (duvelisib) | log2 fold change (gandotinib) | log2 fold change (tozasertib) | log2 fold change [4] | log2 fold change (doramapimod) | log2 fold change (ispinesib)
DHCR24 (UniProt Q15392) | 0.229 | 0.428 | 0.076 | 0.056 | 0.027 | -0.025 | 0.276 | -0.063 | 0.982 (active) | -0.053
DNAH10 (UniProt Q8IVF4) | 0.124 | 0.135 | -0.003 | -0.055 | 0.077 | -0.136 | -0.146 | -0.082 | -0.003 | 
E2F4 (UniProt Q16254) | 0.04 | -0.029 | 0.024 | -0.095 | 0.027 | -0.034 | 0.086 | -0.019 | 0.024 | -0.103
DNAJC1 (UniProt Q96KC8) | -0.021 | -0.148 | 0.009 | 0.023 | 0.027 | -0.094 | -0.035 | 0.009 | 0.002 | -0.356 (active)
ECH1 (UniProt Q13011) | 0.025 | -0.086 | 0.068 | -0.011 | 0.04 | -0.195 | 0.434 (active) | -0.008 | -0.023 | -0.208
ERLIN2 (UniProt O94905) | -0.017 | -0.034 | -0.167 | 0.068 | -0.032 | -0.044 | 0.009 | 0.155 | 0.057 | -0.251 (active)
EEF1G isoform 2 (UniProt P26641) | 0.011 | 0.015 | -0.028 | 0.006 | -0.011 | -0.061 | 0.046 | 0.061 | -0.013 | 0.061
CTSZ (UniProt Q9UBR2) | -0.001 | -0.007 | 0.021 | -0.033 | -0.037 | 0.03 | -0.015 | -0.037 | 0.05 | -0.481 (active)
EVC2 (UniProt Q86UK5) | 0.022 | -0.061 | -0.244 | -0.209 | -0.162 | 0.071 | 0.02 | -0.052 | 0 | 0.065
DAB2 (UniProt P98082) | -0.04 | -0.099 | 0.049 | -0.052 | -0.021 | -0.021 | -0.023 | 0.069 | 0.022 | -0.091
DIP2A (UniProt Q14689) | -0.094 | 0.087 | 0.159 | -0.01 | 0.071 | 0.023 | -0.077 | 0.081 | 0.141 | 0.01
DCUN1D1 (UniProt Q96GG9) | -0.027 | -0.061 | -0.047 | -0.067 | 0.004 | -0.059 | -0.004 | 0.002 | -0.053 | 0.036
EDC4 (UniProt Q6P2E9) | -0.064 | 0.179 | 0.003 | -0.092 | 0.003 | -0.18 | 0.061 | 0.033 | 0.005 | -0.031
ESYT1 isoform 2 (UniProt Q9BSJ8) | 0.021 | -0.134 | -0.076 | 0.069 | 0.014 | 0.024 | -0.017 | 0.11 | 0.083 | -0.265
DDX46 (UniProt Q7L014) | 0.12 | 0.1 | 0.185 | -0.025 | 0.144 | -0.144 | 0.109 | 0.235 | -0.087 | 0.197
DHPS (UniProt M0R1T2) | -0.152 |  |  |  |  |  |  |  |  | 
DTWD1 (UniProt Q8N5C7) | 0.053 | 0.067 | 0.061 | 0.014 | 0.015 | 0.098 | 0.029 | 0.012 | 0.009 | -0.001
DHCR7 (UniProt Q9UBM7) | -0.003 | 0.192 | -0.085 | 0.089 | -0.029 | -0.304 | -0.055 | 0.051 | 0.049 | -0.056
EIF4G1 isoform 8 (UniProt Q04637) | -0.21 | -0.314 | -0.206 | 0.109 | -0.1 | -0.032 | 0.008 | 0.149 | 0.032 | -0.324
CUTA isoform 2 (UniProt O60888) | 0.073 | -0.045 | 0.021 | -0.001 | 0.01 | 0.131 | -0.05 | -0.049 | -0.019 | 0.109
DBN1 isoform 3 (UniProt Q16643) | -0.063 | 0.088 | -0.075 | 0.044 | -0.097 | -0.009 | 0.158 | -0.02 | 0.02 | 0.071
DPP8 (UniProt Q6V1X1) | 0.04 | -0.003 | 0.011 | -0.048 | 0.025 | -0.038 | -0.027 | 0.006 | 0.008 | 0.019
EXOC2 (UniProt Q96KP1) | 0.006 | -0.308 | -0.112 | 0.101 | -0.081 | 0.009 | 0.017 | 0.119 | 0.06 | -0.394 (active)
DNTTIP2 (UniProt Q5QJE6) | 0.012 | -0.028 | -0.051 | 0.268 | -0.26 | 0.107 | -0.037 | 0.052 | 0.129 | -0.093
DHRS3 (UniProt O75911) | 0.083 | 0.093 | 0.115 | 0.069 | 0.027 | -0.027 | -0.089 | -0.049 | -0.037 | 0.015
EXTL2 (UniProt Q9UBQ6) | 0.132 | 0.111 | 0.014 | -0.227 | -0.015 | 0.068 | 0.141 | -0.046 | -0.01 | 0.108
DAG1 (UniProt Q14118) | 0.037 | 0.119 | 0.132 | 0.032 | 0.116 | -0.006 | -0.084 | -0.032 | -0.001 | -0.001
CTSC (UniProt P53634) | 0.042 | -0.037 | -0.015 | -0.062 | 0.018 | 0 | 0.063 | -0.047 | 0.013 | -0.057

Reference: the supplement of paper PMC10849652
